Bioassay records (PubChem)
This is a sample that favours compounds with a hit; in the whole collection about 4% have one here.
D1 antag: Antagonist of Human D 1 Dopamine Receptor: qHTS; HEK293 TREx D1 cells, calcium flux, dopamine EC80; active compounds read low; AID 504652, 2011; D(1A) dopamine receptor (Homo sapiens), P21728; 3.2% of 360,000 active; activity change, negative = inhibition, % at 10 µM; in the data active = activity change below about -30%
Target sequence (P21728 whole entry, looked up): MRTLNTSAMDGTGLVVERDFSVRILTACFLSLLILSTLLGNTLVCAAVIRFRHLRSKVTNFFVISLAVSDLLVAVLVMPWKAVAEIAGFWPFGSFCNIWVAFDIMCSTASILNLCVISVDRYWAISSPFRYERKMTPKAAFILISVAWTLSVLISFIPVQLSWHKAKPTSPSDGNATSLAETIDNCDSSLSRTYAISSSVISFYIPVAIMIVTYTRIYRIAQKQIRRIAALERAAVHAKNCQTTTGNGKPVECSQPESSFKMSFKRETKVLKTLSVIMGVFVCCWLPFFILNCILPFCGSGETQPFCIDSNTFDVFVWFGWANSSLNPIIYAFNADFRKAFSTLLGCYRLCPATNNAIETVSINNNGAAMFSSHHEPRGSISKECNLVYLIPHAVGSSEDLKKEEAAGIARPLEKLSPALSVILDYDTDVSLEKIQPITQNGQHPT
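Using tetracycline-induced force-coupled D1 Hek293 cells and a calcium dye, signals were followed for 180 s after compound, then for 180 s after EC80 dopamine, to detect inhibitors.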
TRHR PAM: qHTS for Small Molecule Agonists and Allosteric Enhancers of Human TRH Receptor: Primary Screen for Enhancers | 0.66% of 360,000 active | TRHR cells, fluo-8 calcium fluorescence, EC20 TRH enhancement | enhancement, % at 2 µM | Thyrotropin-releasing hormone receptor (Homo sapiens), P34981; in the data active = enhancement above about 30%
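Enhancer read-out: after compound pinning and an initial kinetic agonist-mode read, an EC20 of TRH (10 nM final) was injected and fluo-8 calcium signal (Ex 480/Em 530) followed at 1 s/cycle for 100 cycles in TRHR-expressing cells.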
Glioma ERSR ind: qHTS for Inducers of the Endoplasmic Reticulum Stress Response (ERSR) in Human Glioma: qHTS; 0.02% of 420,000 active; U87-MG GRP78 promoter luciferase reporter, 16 h; Potency, µM, hits mostly activators; active = well fitted activation curve with a large enough effect; inconclusive = small, poorly fitted or top-dose-only effect; inactive = no such curve, though single readings can be large or run the other way; note: series mostly up to about 76 µM; nearly all actives have a fitted effect of over 35% in size
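ERSR induction read as luciferase luminescence (Bright-Glo, 10 min at room temperature) in stably transfected human U87-MG glioma cells exposed to compounds for 16 h, using GRP78 as sensor.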
TRHR agonist: qHTS for Small Molecule Agonists and Allosteric Enhancers of Human TRH Receptor: Primary Screen for Agonists | activation, % at 2 µM | TRHR cells, calcium flux fluo-8, FDSS agonist mode | AID 493084, 2011 | 0.18% of 360,000 active | Thyrotropin-releasing hormone receptor (Homo sapiens), P34981
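TRHR-expressing cells, plated overnight in medium with 10% serum, were loaded with fluo-8 calcium dye at room temperature. After a 10 s baseline, library compound was pin-added and calcium release was recorded kinetically (ex 480/em 530) as agonist response.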
D1 potentiator: Potentiators of Human D1 Dopamine Receptor: qHTS; D(1A) dopamine receptor (Homo sapiens), P21728; HEK293 TREx D1 cells, calcium flux, dopamine EC20 potentiation; potentiation, % at 10 µM; 0.036% of 360,000 active; in the data active = potentiation above about 30%
D1 agonist: Allosteric Agonists of the Human D1 Dopamine Receptor: qHTS; 1% of 360,000 active; D(1A) dopamine receptor (Homo sapiens), P21728; HEK293 T-REx D1 cells, calcium flux, agonist mode; activation, % at 2 µM; AID 504660, 2011
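Agonism was scored from calcium flux recorded over 180 s (1 read/s) after pintool compound addition, following a 10-cycle baseline. Cells were inducible force-coupled HEK293 TREx D1, plated overnight at 30 C and loaded with no-wash calcium dye.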
Of the large screens only hits and unclear results are named; the others gave an inactive call; ! = not confirmed by another sample. Cut-off read from the data, not from the text of the source, unless noted: active = activation above about 30%; inactive = the rest.

c1ccc(-c2cc(-c3nnco3)c3ccccc3n2)nc1	TRHR PAM 34
Cc1c(N)cc(C(=O)N2CCOCC2)cc1[N+](=O)[O-]	none
O=C(CNC(=O)c1ccc(Cl)cc1Cl)OCCCn1c(=O)[nH]c2ccccc21	none
O=c1c2[nH]c3ccccc3c2ncn1CCC1=CCCCC1	Glioma ERSR ind inconclusive
Nc1c2c(nc3ccn(Cc4ccccc4)c(=O)c13)CCC2	none
CC1(c2ccccc2)NC(=O)N(NC(=O)CSc2n[nH]c(N)n2)C1=O (configuration not stated)	none
CN(C)c1ccc(/C=C2\SC(=S)N(Nc3ncc(C(F)(F)F)cc3Cl)C2=O)cc1	D1 antag -63, TRHR agonist 80, D1 agonist 168
COC(=O)c1ccc(CSc2nc3c([nH]c4ccccc43)c(=O)n2-c2cccc(OC)c2)o1	D1 antag -62
CCOc1ccc(C2=NNC(c3cccs3)=Nc3ccc(OC)cc32)cc1OCC	none
CC(NCc1ccccc1)C1COc2ccccc2O1 (configuration not stated)	TRHR PAM 31.3
COc1ccc(OC)c(NC(=O)C(=O)N/N=C/c2ccccc2[N+](=O)[O-])c1	D1 antag -34.5
C=C(C)Cn1c(SCC(=O)N/N=C/c2cccc(O)c2)nc2ccccc2c1=O	D1 antag -35
CN1CCc2c(sc3c2C(=O)NC(c2ccc(OC(=O)c4ccccc4)cc2)N3)C1 (configuration not stated)	D1 agonist 114.2
CCN(CC)S(=O)(=O)c1ccc(C(=O)NCCOC(=O)c2ccc(F)cc2F)cc1	none
Cc1ccc(-c2noc(CCC(=O)NC3CCN(Cc4ccccc4)CC3)n2)cc1	none
Cc1cccc(N(C)C(=O)CCS(=O)(=O)c2ccc3c(c2)oc(=O)n3C)c1	none
O=S(=O)(NC1CCCC1)c1cccc(-c2nnc(-c3ccccc3)o2)c1	none
CCC/C(O)=C1\C(=O)CC(C)(C)CC1=Nc1ccc(OC)cc1	D1 potentiator 51.2
O=[N+]([O-])c1cccnc1N1CCN(c2ccc(F)cc2)CC1	TRHR PAM 37
COc1ccccc1-c1cc(C(=O)Nc2sc3c(c2C#N)CCC(C)C3)c2ccccc2n1 (configuration not stated)	none
CC(C)N(Cc1nc(-c2ccccc2)no1)C(=O)CN(C)S(=O)(=O)c1ccc(Br)cc1	none
O=C(CCCN=C1NS(=O)(=O)c2ccccc21)OCC(=O)c1ccc(F)cc1	D1 agonist 56
O=C(CCNC(=O)c1ccco1)Nc1cccc(Br)c1	D1 antag -30
O=C(NCCCN1CCN(c2ccccc2)CC1)c1cc2c(s1)-c1ccccc1OC2	none
Cc1ccc(CN(Cc2ccco2)C(=O)COc2cccc(C)c2C)o1	none
CCN(CC)S(=O)(=O)c1ccc(NC(=O)c2ccc(N(C)S(C)(=O)=O)cc2)cc1	D1 antag -36
Cc1ccc2c(=O)cc(C(=O)Nc3c(C)cccc3C)oc2c1	D1 antag -32
CN(c1nc2c(c(=O)n(C)c(=O)n2C)n1CC(=O)c1ccccc1)C1CCCCC1	none
O=[N+]([O-])c1c(Nc2ccc(O)cc2)cc(Cl)c2nonc12	D1 antag -42
COc1ccc(CN2CCN(C(=O)c3cccs3)CC2)c(OC)c1OC	D1 antag -34
COc1cccc(C2c3[nH]c4ccccc4c3CCN2Cc2cnc(C)s2)c1OC (configuration not stated)	D1 antag -43
N#CCC(=O)N1CC2(CC(c3cccc(NC(=O)COc4ccc(Cl)cc4)c3)=NO2)C[C@@H]1C(N)=O (some centres not stated)	D1 antag -41
COc1ccccc1CNC(=O)c1cc2cc(S(=O)(=O)N3CCCCC3)ccc2n1C	none
COc1ccc([C@]23Cc4cc(C#N)ccc4C(O2)C2=C(CC4(CCCCC4)OC2=O)O3)cc1	none (no result: Glioma ERSR ind)
CCC(C)N(CCNC(=O)c1ccc2c(c1)NC(=O)c1ccccc1S2)C1CCCCC1 (configuration not stated)	D1 agonist 30.4
Cc1ccc(S(=O)(=O)N2CC(=O)Nc3ccccc32)c(C)c1NS(C)(=O)=O	none
CC1CCc2sc(C(=O)NC3CCN(Cc4ccccc4)CC3)cc2C1 (configuration not stated)	D1 agonist 37 (no result: D1 potentiator)
CCOc1cccc(-c2c(C(=O)N/N=C(\C)c3cccs3)nnn2-c2nonc2N)c1	D1 agonist 95
CCC(=O)N1N=C(c2cccs2)CC1c1ccc(C)cc1 (configuration not stated)	none
CC(CN1CCNCC1)(NS(=O)(=O)c1ccccc1)c1ccccc1 (configuration not stated)	D1 antag -34.6
CN=c1scc(-c2ccccc2F)n1/N=C/c1ccc(O)c(O)c1O	D1 antag -41
COc1ccc(OCCCn2cc(/C=C3/C(=N)N4C=C(C)SC4=NC3=O)c3ccccc32)cc1	none
CCOc1ccccc1NS(=O)(=O)c1ccc2c(c1)oc(=O)n2C	none
Cc1ccc(OCC(=O)Nc2ccc3c(c2)CCC3)c([N+](=O)[O-])n1	none
COc1ccccc1-n1c(SCC(=O)Nc2cccc(C)c2)nc2c(c1=O)SCC2	none
O=C(COC(=O)c1ccccn1)NC(=O)c1ccccc1	none
Cc1ccccc1OCc1nc2ccccc2c(=O)n1/N=C/c1cccc([N+](=O)[O-])c1	D1 antag -32.0
CC(C)Nc1nc(NC(C)C)nc(N(C#N)C(C)C(=O)N(C)C)n1 (configuration not stated)	none (no result: Glioma ERSR ind)
COc1cccc(NC(=O)Nc2nc(-c3ccc(OC)c(OC)c3)cs2)c1	D1 antag -40.4
Nc1c2c(nc3ccn(-c4ccccc4)c(=O)c13)CCCCC2	D1 antag -35
Cc1cc(C)cc(NC(=O)N2CCN(c3cc(-c4noc(C)n4)ccc3C)CC2)c1	none
COc1ccc(/C=N/NC(=O)CNc2n[nH]c(=O)[nH]c2=O)cc1OC	TRHR PAM 34
COc1ccc(C(CCNCc2ccc(OC(C)C)cc2)C(C)C)cc1 (configuration not stated)	D1 agonist 31
Cc1cc(C(=O)COC(=O)C2=NNC(=O)CC2)c(C)n1-c1ccccc1	none
COc1ccc(-c2cc3ccc(OC(C)C(=O)O)cc3oc2=O)cc1 (configuration not stated)	D1 antag -30.5
COc1ccc(CCNc2oc(COc3ccc(Br)cc3)nc2C#N)cc1OC	D1 antag -32 (no result: D1 potentiator)
CCOc1ccc(C2C=C(c3ccccc3)Nc3nnnn32)cc1 (configuration not stated)	none
O=C(COC(=O)c1nc(Cl)ccc1Cl)NC1CCCCCC1	D1 antag -31
Cc1cc2oc(C(=O)Nc3cccc(-c4nc5ccccc5o4)c3)c(C)c2cc1Cl	TRHR PAM 33.1
Cc1ccc(C(=O)Nc2cccc(-c3nc4ccccc4o3)c2)c(Cl)c1	none
O=C(Nc1ccc(Cl)c([N+](=O)[O-])c1)c1cnccn1	none
COc1ccc2c(c1)O[C@H](c1ccc3c(c1)OCO3)[C@@H](OC(=O)N[C@H]1CCCc3ccccc31)C2=O	D1 antag -57
